The list is not random: actives were taken first. Their share in the collection is about 3.5%.
TEAD-YAP block = TEAD-YAP interaction inhibition | HEK-TIYL cells, TEAD-Gal4/YAP UAS-luciferase luminescence | inhibition, % at 9.12 µM | 640,000 compounds, 1.4% hits; in the data active = inhibition above about 32%;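 also: 0% = median of test compound wells and 100% = reference inhibitor wells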
GPR151 activ = activates the human receptor GPR151. Q8TDV0. PathHunter beta-arrestin GPR151 cells, luminescence. activation, % at 11.2 µM. 650,000 compounds, 1% hits; in the data active = activation above about 4.9%;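 also: 0% = median of compound wells and 100% = cells with positive control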
MITF inh = blocks human microphthalmia-associated transcription factor. AID 1259374. 650,000 compounds, 0.91% hits. O75030. inhibition, % at 2.6 µM. AlphaScreen MITF homodimerization, bead proximity signal; in the data active = inhibition above about 50%;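 also: 0% = vehicle wells with protein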
FBW7 act = human FBW7 E3 ligase activation, primary screen. Q969H0. AlphaScreen FBW7–phospho-cyclin E peptide binding, activator screen. normalized activity (activation), % at 26.1 µM. 650,000 compounds, 0.13% hits. AID 1259310; in the data active = normalized activity above about 1.9%;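 also: purified mutant Fbw7 with reduced substrate affinity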
GPR151 conf act = confirmation of human GPR151 activators. shares compounds with GPR151 activ. GPR151 PathHunter beta-arrestin cells, luminescence, 90 min; % of EA-reagent control over plate median. activation, % at 11.2 µM. 6,700 tested, under 10 active;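 active = mean percent activation across replicates above the confirmation screen cutoff of 4.91%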
GPR119 ag = GPR119 activation, counter-screen for GPR151 activators; 6,700 compounds, 0.3% hits; activation, % at 11.2 µM; shares compounds with GPR151 activ; AID 1508611; GPR119 PathHunter beta-arrestin cells, luminescence, 90 min; 0 = compound-well median, 100 = enzyme-acceptor control;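 active = mean percent activation in the counterscreen above 29.09%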;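 also: counterscreen on off-target GPR119 to flag nonselective hits from the GPR151 activator screen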
Target sequence (Q8TDV5 whole entry, looked up): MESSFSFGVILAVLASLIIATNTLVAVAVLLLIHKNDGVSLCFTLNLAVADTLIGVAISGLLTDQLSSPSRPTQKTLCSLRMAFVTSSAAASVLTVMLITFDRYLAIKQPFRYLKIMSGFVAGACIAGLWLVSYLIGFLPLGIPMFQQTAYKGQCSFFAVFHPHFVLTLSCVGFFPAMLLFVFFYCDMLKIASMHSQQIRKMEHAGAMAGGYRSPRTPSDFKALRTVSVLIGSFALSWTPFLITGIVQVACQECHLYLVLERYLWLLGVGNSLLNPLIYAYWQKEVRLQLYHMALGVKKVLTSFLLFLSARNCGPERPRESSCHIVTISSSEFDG
Active calls of the source: *; · = not tested or not shown; ! = repeats disagree.

SMILES | TEAD-YAP block | GPR151 activ | MITF inh | FBW7 act | GPR151 conf act | GPR119 ag
COc1ccccc1NS(=O)(=O)c1ccc2nc(CCl)[nH]c2c1 | 2.6 | 7.0* | -9.6 | 0.3 | 0.2 | -2.6
CCOC(=O)c1c(NC(=O)c2cc(=O)c3ccccc3o2)sc2c1CCN(C(C)=O)C2 | 1.4 | 6.0* | -10.5 | -0.1 | 0.4 | 1.9
Cc1[nH]c(C(=O)OCC(=O)c2cc(C)n(C)c2C)c(C)c1C(C)O (configuration not stated) | -19.5 | 5.2* | 1.8 | -0.2 | 1.1 | 0.2
CCOc1cc(/C=C2/C(=O)ON=C2C)ccc1O | 14.4 | 0.7 | 50.2 | -0.1 | · | ·
CC1=C(C(=O)OC2CCCC2)C(c2cccc(I)c2)NC(=O)N1 (configuration not stated) | -19.9 | 2.9 | 1.2 | 0.0 | · | ·
CC(=O)c1ccc(NC(=O)Nc2ccc(NS(=O)(=O)c3ccc(C)cc3)cc2)cc1 | 12.6 | -0.3 | 14.7 | -0.1 | · | ·
CC(C)n1c(Nc2ccccc2)nc2c(NCCc3ccc(O)cc3)ncnc21 | 29.8 | 6.1* | -0.7 | 0.0 | -1.1 | -10.6
Cc1ccc(CCNC(=O)c2cc3c(s2)CS(=O)(=O)C3)cc1 | 0.0 | -0.3 | 4.7 | 0.1 | · | ·
O=C(NC1=Nc2cccc3cccc1c23)c1ccc([N+](=O)[O-])cc1 | 2.3 | 5.5* | 7.2 | -0.1 | -0.3 | -12.2
CC(=O)c1ccc(NC(=O)Nc2ccc(CC(=O)O)cc2)cc1 | -3.2 | 6.6* | -3.3 | 0.1 | 0.4 | 8.7
O=C(NCc1cccs1)Nc1ccccc1Cl | -23.7 | 6.2* | 24.7 | 0.1 | 0.1 | 0.6
N#Cc1c(NC(=O)c2ccc([N+](=O)[O-])cc2[N+](=O)[O-])sc2c1CCCC2 | 2.4 | -0.3 | -18.5 | -0.1 | · | ·
CCOc1ccc(S(=O)(=O)NCC(c2ccco2)S(=O)(=O)c2ccc(C)cc2)cc1 (configuration not stated) | 0.0 | 8.4* | 11.2 | 0.3 | -1.3 | -11.3
C=CCNC(=O)CN(c1ccc(C)cc1)S(=O)(=O)c1ccc(OC)c(OC)c1 | 0.9 | -0.3 | -12.0 | 0.2 | · | ·
COC(=O)c1cc(OC)c(OC)cc1NC(=O)CCN1C(=O)c2ccccc2C1=O | -0.9 | 5.9* | -8.4 | -0.1 | -0.2 | 1.8
CCc1cccc2c1N=C/C2=C\c1c(O)n(Cc2ccccc2)c(=O)[nH]c1=O | -8.9 | -2.1 | 3.2 | -0.5 | · | ·
CC1=NN(C(=O)COc2ccccc2C#N)C(O)(C(F)(F)F)C1 (configuration not stated) | 4.6 | -1.6 | 22.4 | 0.4 | · | ·
C=CCn1c(SCC(=O)Nc2sccc2C(N)=O)nnc1-c1ccc(Cl)cc1 | 9.9 | 0.5 | -8.2 | -0.3 | · | ·
Cc1cccc(OCC(=O)N2CCN(C(=O)c3ccc(-c4ccccc4)cc3)CC2)c1 | -7.1 | 0.1 | 14.4 | -0.1 | · | ·
Cc1c(C(=O)NCC2CCCO2)oc2ccc3c(c12)C=CC(C)(C)O3 (configuration not stated) | -72.9 | 10.1* | 10.8 | 0.1 | -0.8 | -1.8
CC(O)CC(=O)N1CCc2cc(S(=O)(=O)N(C)C)ccc21 (configuration not stated) | -1.4 | 5.3* | 3.9 | 0.0 | 0.1 | -8.7
CSc1ncc(CN2CCCC(N3CCN(c4ccccc4)CC3)C2)cn1 (configuration not stated) | -2.4 | 8.8* | 11.9 | 0.3 | -0.7 | -5.6
COC(=O)c1c(NC(=O)c2ccc(OC(C)C)cc2)sc(C)c1C | 9.7 | -0.6 | 8.3 | 0.1 | · | ·
CCOc1cc(CO)cc(I)c1OCc1ccc([N+](=O)[O-])cc1 | -1.4 | -0.3 | 10.9 | -0.3 | · | ·
CCCCn1c(SCc2cccc([N+](=O)[O-])c2)nc2c(sc(=S)n2CCc2ccccc2)c1=O | 2.0 | 1.7 | 19.5 | -0.1 | · | ·
SMILES | TEAD-YAP block | GPR151 activ | MITF inh | FBW7 act | GPR151 conf act | GPR119 ag
COc1ccc(C)cc1S(=O)(=O)N1CCN(c2ccc(-c3ccncc3)nn2)CC1 | 0.8 | -2.4 | 7.7 | 0.3 | · | ·
O=C(c1ccccc1Br)N1CCN(c2ccccn2)CC1 | -5.2 | 2.1 | -0.9 | 0.0 | · | ·
CC1(C)Cc2ccccc2/C(=C/C(=O)C(=O)NCc2ccccc2)N1 | 2.3 | 6.6* | -21.2 | -0.1 | 0.1 | -0.2
CCCCCC1C/C(=N/OC(C)=O)C=C(C)C1C(=O)OC (configuration not stated) | -3.2 | 7.3* | -5.7 | 0.1 | 1.3 | 10.1
O=C1CCCN1CCCNc1nc(Nc2ccc(N3CCOCC3)cc2)nc2c1ncn2CCN1CCCC1=O | -2.0 | 10.5* | -3.4 | -0.1 | -0.1 | -4.8
O=C1CCCN1CCC1CCN(Cc2nc(-c3ccc(Cl)cc3)no2)CC1 | 5.8 | 0.6 | -5.5 | -0.1 | · | ·
COc1cccc(CNC(=O)C(=O)Nc2cc(OC)ccc2OC)c1 | 3.6 | -0.1 | -4.3 | -0.3 | · | ·
O=c1[nH]c(=O)n(-c2ccccc2Cl)c(O)c1C=NCCCn1ccnc1 | 6.2 | 4.9* | 19.3 | 0.1 | -0.4 | -2.5
COc1ccc(C(=O)NC(=S)N2CCSCC2)cc1 | -4.9 | -0.1 | 9.0 | -0.2 | · | ·
CCCCNC(=O)CCn1nc(-c2ccccc2)c2ccccc2c1=O | -2.6 | 0.1 | 3.0 | -0.1 | · | ·
Cn1c(N)c(S(=O)(=O)Nc2cccc(Cl)c2)c(=O)n(C)c1=O | -2.2 | 7.7* | 2.8 | -0.2 | -0.5 | 0.2
O=C(NNC(=S)Nc1ccccc1C(F)(F)F)c1ccc(Br)o1 | -32.5 | -1.8 | -20.9 | 0.0 | · | ·
O=C(C[n+]1cccc(Br)c1)c1cccs1 | -0.4 | 7.8* | -13.1 | 1.1 | -0.9 | -6.5
Cc1cc(C(=O)Nc2ccc(F)cc2F)ccc1[N+](=O)[O-] | -39.8 | 5.2* | 16.3 | 0.0 | 0.3 | -5.2
CCCCn1c(SCc2cc(=O)oc3cc(O)ccc23)nc2ccsc2c1=O | 1.9 | -0.6 | 3.6 | 0.1 | · | ·
CSc1nc(C)c2c(n1)OC(CBr)C2 (configuration not stated) | 0.5 | 5.0* | 0.3 | -0.3 | -0.5 | -4.8
Cc1ccc(NC(=O)c2cc(F)c(F)cc2Cl)cc1S(=O)(=O)N1CCOCC1 | -5.8 | 5.2* | 5.5 | 0.1 | 0.3 | 6.9
COc1ccc(C2C(C(C)=O)=C(C)N=c3s/c(=C\c4cccnc4)c(=O)n32)c(OC)c1 (configuration not stated) | -0.9 | 7.1* | 10.5 | 0.2 | -0.7 | 4.4
Cc1sc2nc(C(C)C)n3c(=O)n(CC(=O)NCc4ccco4)nc3c2c1C | 4.8 | -0.7 | 13.9 | 0.2 | · | ·
COCCN1C(=O)C(O)=C(C(=O)c2cc3ccccc3o2)C1c1cccc([N+](=O)[O-])c1 (configuration not stated) | 8.4 | 5.7* | 9.7 | 0.1 | -0.8 | -10.7
Cn1cccc1/C=C1\Cc2ccccc2C1=O | -28.2 | -4.2 | 2.0 | -0.1 | · | ·
CCOC(=O)N1CC(=O)Nc2ccc(Br)cc2C1c1ccccc1Cl (configuration not stated) | -9.6 | 3.0 | -17.0 | -0.1 | · | ·
